# Values joined by “and” are separate entries in the source; they are usually repeats but may differ in a detail not shown here. Equal values may be shown once.
# Assay: HepG2 cell viability effects, profiling panel, calcein-AM fluorescence, 48 h, basal (AID 1164); also: test concentration not given here
# Details: higher = more signal
row,SMILES,z-score
1,COC(=O)C1=C(C)N(Cc2ccccc2)[C@]23O[C@](C(=O)OC)(C(=O)N2[C@@H]1c1ccccc1)[C@@H](C(=O)OC)[C@H]3C(=O)OC,0.209 and 1.32
2,CO[C@@H]1COC(=O)CC=C[C@H](C)COC(=O)[C@H](C)NC(=O)CC=C[C@H]1C,0.46
3,COC(=O)C1=C(C)N(Cc2ccccc2)C2=C(C(C)=O)[C@H](c3ccccc3)[C@@](O)(C(=O)OC)C(=O)N2[C@@H]1c1ccccc1,0.954 and 0.364
4,C[N+](C)(C)CCCCNC(=O)[C@H]1C[C@H]2C(=O)N[C@@H](CCCC[N+](C)(C)C)C(=O)N2[C@H]1c1cccc(OCCO)c1,-1.13 and -0.231
5,CCOC(=O)NN=C1C[C@@H](O)[C@@H](O)[C@@H]2[C@@H]3C(=O)N(Cc4ccc5c(c4)OCO5)C(=O)[C@@H]3CC[C@@H]12,0.32
6,C[N+](C)(C)CCCCNC(=O)[C@H]1C[C@H]2C(=O)N[C@@H](CCCC[N+](C)(C)C)C(=O)N2[C@H]1c1ccc(O)cc1,-0.905 and -1.22
7,O=c1n(-c2ccccc2)c(=O)n2n1CC[C@@H]1C(=NOC[C@@H](O)COCc3ccco3)[C@H]3O[C@H]3[C@@H](O)[C@@H]12,-0.0728 and -0.713
8,C=C[C@@H](C)[C@H](O)c1ccc(O)c2ccccc12,-0.988 and -0.789
9,COC(=O)C1=C(C)N(Cc2ccccc2)C2=C(C(C)=O)C[C@@](O)(C(=O)OC)C(=O)N2[C@@H]1c1ccccc1,-0.491 and 0.55
10,CCC[C@@H]1C[C@@]1(CCC)[C@@H](NC(=O)c1ccc(-c2ccccc2)cc1)c1cccc(Cl)c1,-2.12 and 1.52
11,C=CCN(CCCC)C(=O)C1N(CCOCCO)C(=O)C2C(C(=O)O)C3C=CC21O3 (stereo not given),-1.2 and -1.42
12,C=CCN(Cc1ccccc1)C(=O)C1N(CCOCCO)C(=O)C2C(C(=O)O)C3C=CC21O3 (stereo not given),-0.475 and -1.46
13,C=CC[C@@H](O)c1ccc(O)c2ccccc12,0.23 and -0.354
14,CO[C@@H]1C=CCC(=O)N2CCC[C@H]2C(=O)OC[C@H](C)C(=O)OC[C@H]1C,1.33
15,CN1C(=O)C2CC=C([C@H]3Oc4ccccc4S(=O)(=O)N4CCC[C@@H]34)CC2C1=O (stereo not given in full),-0.926 and -0.369
16,CCOC(=O)c1ccc(NC(=O)O[C@H]2[C@H](OC(=O)Nc3ccccc3)[C@@H](OC(=O)Nc3ccccc3)[C@@H](OC)O[C@@H]2CO)cc1,-1.92 and -2.54
17,C=CCN(Cc1ccccc1)C(=O)C(c1cccs1)N(C(=O)/C=C\C(=O)O)c1c(Cl)cccc1CO (stereo not given),-0.876 and -0.217
18,CC(CO)N1C(=O)[C@@H]2C3C(=O)OCCC=C[C@H]3OC23C=CCN(CCN2CCOCC2)C(=O)[C@@H]13 (stereo not given in full),-1.36 and -0.421
19,CO[C@H]1COC(=O)CC=C[C@@H](C)COC(=O)[C@@H](OCc2ccccc2)C=C[C@@H]1C,0.835
20,CCCC[C@@H]1CN2[C@@H](CC[C@@H](C)[C@@H]2c2ccc(Br)cc2)C(=O)O1,0.537 and -0.336

row,SMILES,z-score
1,CCN1C(=O)[C@H]2[C@H]3[C@H](O)[C@H](O)CC(=NOC[C@@H](O)COCc4ccco4)[C@@H]3CC[C@H]2C1=O,-0.417 and -0.814
2,C=CCN(CCCCC)C(=O)C(c1cccs1)N(C(=O)/C=C\C(=O)O)c1ccc(CCO)cc1 (stereo not given),0.877 and 1.59
3,C=CCN(C(=O)C1N(c2c(Cl)cccc2CO)C(=O)C2C(C(=O)O)C3C=CC21O3)c1ccc(OC)cc1 (stereo not given),-0.915 and 1.6
4,C=CCN(CCCC)C(=O)C1N(C(C)(C)CO)C(=O)C2C(C(=O)O)C3C=CC21O3 (stereo not given),0.0674 and -0.857
5,C=C[C@@H](C)[C@@H](O)c1ccc(OCCO)cc1,-0.976 and 0.692
6,C=CCN(CCCCC)C(=O)C1N(C(C)(C)CO)C(=O)C2C(C(=O)O)C3C=CC21O3 (stereo not given),0.174 and -0.209
7,CCOC(=O)[C@@H]1CC2O[C@]23C[C@@H]1C(=O)N1CCC[C@@H]1[C@H]3O[Si](C)(C)C(C)(C)C (stereo not given in full),-0.526 and -0.885
8,CCOC(=O)C[C@H]1[C@H](OC(=O)c2ccccc2-c2ccccc2)[C@@H](NC(=O)Cc2ccc(OC)cc2)c2cc(OCCCO)ccc2N1C(=O)Cc1ccc(OC)cc1,-0.0677 and -0.11
9,COC(=O)CC=C[C@@H](C)[C@@H](CO)NS(=O)(=O)c1ccc(C)cc1,-0.252 and 0.461
10,C[N+](C)(C)CCCCCCNC(=O)[C@@H]1C[C@@H]2C(=O)N[C@@H](CCCC[N+](C)(C)C)C(=O)N2[C@@H]1c1ccc(O)cc1,0.284 and -0.812
11,COC(=O)C1=C(C)N(Cc2ccccc2)C2=C3C(=O)CCC[C@@H]3[C@@](O)(C(=O)OC)C(=O)N2[C@@H]1c1ccccc1,0.408 and -0.0984
12,O=C1C[C@]2(c3ccc([N+](=O)[O-])cc3)C(=O)N(Cc3ccccc3)c3cc(CO)ccc3[C@H]2N1C1CCCCC1,-1.3 and 0.0974
13,CC(C)=CCCC(C)=CCON=C1C[C@@H](O)[C@@H](O)[C@@H]2[C@@H]3C(=O)N([C@@H](C)c4ccccc4)C(=O)[C@@H]3CC[C@H]12,0.446
14,C[C@@H]1CC[C@H]2C(=O)NC[C@@H](O)CN2[C@H]1c1ccc(Br)cc1,-0.141 and 0.284
15,COc1ccc(O[C@H]2C=C[C@@H](c3ccccc3)O[C@@H]2COC(=O)CCC(C)=NO[C@H](C)c2cn([C@H](CO)Cc3ccccc3)nn2)cc1,-1.06 and -0.619
16,C=CCN(CCCC)C(=O)C(c1cccs1)N(C(=O)/C=C\C(=O)O)c1c(Cl)cccc1CO (stereo not given),-0.934 and -0.809
17,CC(CO)N1C(=O)[C@@H]2C3C(=O)OCCC=C[C@H]3OC23C=CCN(c2ccc(Cl)cc2)C(=O)[C@@H]13 (stereo not given in full),0.47 and 1.07
18,C=CCN(C(=O)C(c1cccs1)N(CCOCCO)C(=O)/C=C\C(=O)O)C(C)(C)C (stereo not given),1.25 and 0.41
19,C=C[C@H](OC)[C@@H](O)c1ccc(O)c(F)c1,-0.0991 and 0.594
20,CC(CO)N1C(=O)[C@@H]2C3C(=O)OCCC=C[C@H]3OC23C=CCN(C(C)(C)C)C(=O)[C@@H]13 (stereo not given in full),-1.27 and -0.487

# Source: PubChem BioAssay
